Source: PubChem BioAssay (National Center for Advancing Translational Sciences (NCATS))
Marburg entry: inhibitors of Marburg virus binding or entry into cells | hit rate 6.5% among 18,000 | AID 720532 | Marburg virus pseudotype entry/binding inhibition, cell-based | Potency, µM (highest dose often 49.2 µM), usual class: inhibitors
Lassa entry: blocks Lassa virus binding or cell entry | Lassa virus pseudotyped entry inhibition, cell-based qHTS | Potency, µM (doses to about 49.2 µM), usual class: inhibitors | hit rate 4.1% among 18,000
A number is an active result; . = inactive; ? = inconclusive; / = no result shown; ! = repeats disagree; [ ] = dose if it differs, or a comment. Shown are actives, neighbours in structure and some others; about 8% of the full set was active somewhere. Calls follow the shape of the full dose curve; tested in HEK293 cells.

SMILES	Marburg entry	Lassa entry
CC1=CC(=O)c2c(O)cccc2C1=O	3.98µM	3.16µM
CCC[C@H]1CN(c2ccc(OC)cc2)C(=O)[C@H]1CC(=O)NC	?	.
COc1cc(OC)cc(-c2sc3ccccc3c(=O)c2I)c1	18µM	?
CN(C)C(=O)c1ccc(-c2nc(Nc3ccc(F)cc3)c3ccccc3n2)cc1	.	.
CC(C)(C)C1(O)CCN2CC3c4ccccc4CCc4cccc(c43)C2C1 (centres undefined)	28.2µM	?
CC1=C[C@@H](C)OC2(C1)C(=O)N(CC1CC1)c1cccc(Br)c12 (some centres undefined)	.[8.59 µM]	.[8.59 µM]
COc1cc2c(Nc3ccc(Br)cc3F)ncnc2cc1OCC1CCN(C)CC1	7.1µM	22µM
CC(C)OC(=O)c1cc2c(OCC(O)CNC(C)(C)C)cccc2[nH]1 (centres undefined)	35µM	.
S=C=Nc1cccc(C2(N3CCCCC3)CCCCC2)c1	?	14µM
Cc1ccc([S+](=O)([O-])N[C@@H]2COC(=O)CC=C[C@H](C)COC(=O)N[C@@H](C)C(=O)CC=C[C@H]2C)cc1	.[8.59 µM]	.[8.59 µM]
CCCCCC(=O)N1C[C@@H](O)[C@H](n2cc(COC(=O)c3ccccc3)nn2)C[C@H]1c1ccc(Cl)cc1	?	.
CN1[C@@H]2CC[C@H]1CC(OC(c1ccccc1)c1ccccc1)C2 (some centres undefined)	13µM	14µM
Oc1cc(-c2nc3ccccc3s2)cc2c1OCCN(Cc1cccn1-c1nccs1)C2	.	.
COCC=CC1=CC2=CC(=O)C(C)(OC(=O)c3cnc4ccccc4n3)C(=O)C2=CN1C1CC1 (centres undefined)	.[8.59 µM]	.[8.59 µM]
C=C=CCCN1C(=O)NC(c2ccccc2)C(C(=O)OC)=C1C (centres undefined)	.[8.59 µM]	.[8.59 µM]
Fc1cccc(COc2ccc(Nc3ncnc4sc(-c5ccco5)cc34)cc2Cl)c1	?	.
COC(=O)[C@]12C[C@@H]3CCN(C(=O)N[C@@H]1c1ccccc1)[C@@]32C	.[8.59 µM]	/
O=C(O)CCc1nc2ccccc2[nH]1	.	.
COc1cc(C(CCN2CCOCC2)c2c(OC)cc(OC)c3ccc(=O)oc23)cc(OC)c1OC (centres undefined)	.	.
CCN1C(=O)[C@@H]2[C@H]3[C@H](O)[C@H](O)CC(=NOCC[C@@H]4C=C[C@H](OC(C)=O)[C@@H](COC(C)=O)O4)[C@@H]3CC[C@H]2C1=O	.[8.59 µM]	.[8.59 µM]
CC(C)[C@@]1(NC(=O)[C@@H]2C[C@@H]3c4cccc5[nH]cc(c45)C[C@H]3N(C)C2)O[C@@]2(O)[C@@H]3CCCN3C(=O)[C@H](Cc3ccccc3)N2C1=O	7.1µM	35µM!
COC1=C[C@@H](C(=O)N[C@H]2CCCC[C@H]2NC(C)=O)[C@]2(C)Cc3ccccc3[C@H]2CC1=O	?	.[8.59 µM]
CCOC(=O)[C@@]12[C@@H]3[C@@H](CCN3C(=O)N[C@H]1c1ccccc1)C2(C)C	.[8.59 µM]	/
COc1cccc(O)c1O	13µM	?
O=C1[C@H]2[C@@H]3[C@@H](O)[C@H](O)CC(=NOCc4ccccc4)[C@@H]3CC[C@H]2C(=O)N1c1ccc(F)cc1F	.[8.59 µM]	.[8.59 µM]
SMILES	Marburg entry	Lassa entry
Cc1cc(=O)c2c(O)c3c(O)cc(=O)c4c3c3c(cc(O)c1c23)C(C)(C)C=4O	6.3µM	6.3µM
COc1cccc2c1[C@H](C=Cc1ccccc1)[C@@H]([C@H](O)CN=[N+]=[N-])OC2	.[8.59 µM]	.[8.59 µM]
CCOC(=O)C1OC1C(=O)N[C@@H](CC(C)C)C(=O)NCCC(C)C (some centres undefined)	5µM	.
CC1=C[C@@H](COCc2ccccc2)O[C@@]2(C1)C(=O)N(Cc1ccccc1C(F)(F)F)c1ccccc12	.[8.59 µM]	.[8.59 µM]
CN1CCN(Cc2ccc(-c3cc4ncnc(Nc5ccc(OCc6cccc(F)c6)c(Cl)c5)c4s3)o2)CC1	10µM	?
C=C1C(=C/C=C2\CCC[C@]3(C)[C@@H]([C@H](C)/C=C/[C@@H](O)C4CC4)CC[C@@H]23)C[C@@H](O)C[C@@H]1O	.	14.1µM
CC(=O)C1CC2C=CCOP(=O)(O2)O1 (centres undefined)	?	.
C[C@@]1(C(=O)O)NCCc2cc(O)c(O)cc21	8.9µM	.
OC[C@H]1O[C@H](c2ccccc2)C=C[C@H]1OCc1cccc(Br)c1	.[8.59 µM]	.[8.59 µM]
CN1CCN([C@@H]2C[S+](=O)([O-])N[C@@H]2COCc2ccccc2)CC1	.	.
O=c1cc(-c2cccc(O)c2)oc2ccc(O)cc12	.	?
CCCCCC(=O)N1C[C@H](n2cc(-c3ccc(F)cc3)nn2)[C@@H](O)C[C@H]1c1ccc(C)cc1	.	.
CN1CCC(=C2c3ccccc3C=Cc3ccccc32)CC1	8.9µM	28µM
Nc1nc(-c2nn(Cc3ccccc3F)c3ncccc23)ncc1C1CC1	0.56µM	0.89µM
COC(=O)Nc1nc2ccc(C(=O)c3cccs3)cc2[nH]1	1.1µM!	?
NC[C@@H]1O[C@H](c2ccccc2)Cc2c1ccc(O)c2O	?	.
COc1ccc(Nc2ncc(-c3ccccc3)o2)cc1OC	.	/
CN(C)CCC(c1ccccc1)c1ccccn1 (centres undefined)	?	.
OC[C@H]1O[C@@H](n2cnc3cncnc32)[C@H](O)[C@@H]1O	3.2µM	7.9µM
C[C@]12CC[C@H]3[C@@H](CCC4=CC(=O)CC[C@@]43C)[C@@H]1CC[C@H]2O	.	.
COc1ccc2c(c1)[C@@]1(OCCC=C[C@@H]1C)C(=O)N2Cc1ccc(Br)cc1	.[8.59 µM]	.[8.59 µM]
CCN1C(=NCc2cccc(C(F)(F)F)c2)NC(c2cccc(C(F)(F)F)c2)C(C(=O)OC)=C1C (centres undefined)	.[8.59 µM]	.[8.59 µM]
COc1ccccc1C1=C(Nc2ccccc2)C(=O)NC1=O	.	.
c1ccc2sc(-c3cc4c(c(OC5CCOC5)c3)OCCN(Cc3cccn3-c3nccs3)C4)nc2c1 (centres undefined)	0.35µM	.
C#CCNC(=O)[C@H]1C=C(OC)C(=O)C[C@H]2c3ccccc3C[C@]12C	.[8.59 µM]	.[8.59 µM]
SMILES	Marburg entry	Lassa entry
COC(=O)[C@H]1[C@H](CCc2ccccc2)NC(=O)N(Cc2ccccc2)[C@H]1C	.[8.59 µM]	/
COC(=O)C1=C(C)N(Cc2ccccc2)C(=NCC(C)C)NC1c1ccc(Br)cc1 (centres undefined)	.[8.59 µM]	.[8.59 µM]
CC(C)C(=O)OCC(=O)[C@@]12O[C@H](C3CCCCC3)O[C@@H]1C[C@H]1[C@@H]3CCC4=CC(=O)C=C[C@]4(C)[C@H]3[C@@H](O)C[C@@]12C	?	28µM
COc1ccc(O[C@H]2C=C[C@@H](c3ccccc3)O[C@H]2CON=C2[C@H]3CCn4c(=O)n(-c5ccccc5)c(=O)n4[C@@H]3[C@H](O)[C@@H]3O[C@H]23)cc1	.[8.59 µM]	.[8.59 µM]
CC1=CC[C@@H](C)O[C@@]2(C1)C(=O)N(Cc1ccc(F)cc1)c1ccccc12	.[8.59 µM]	.[8.59 µM]
O[C@@H]1CN(Cc2cccs2)[C@@H](c2ccccc2)C[C@@H]1n1cc(C2CC2)nn1	.	.
